Our source for the log2 fold change values is the supplement of paper PMC10849652.

The full data set covers some 7,900 targets. This sample favours those with a hit. About 0.6% of all pairs of compound and target were hits.

Chain of UniProt Q14693 (Q14693 whole entry, looked up): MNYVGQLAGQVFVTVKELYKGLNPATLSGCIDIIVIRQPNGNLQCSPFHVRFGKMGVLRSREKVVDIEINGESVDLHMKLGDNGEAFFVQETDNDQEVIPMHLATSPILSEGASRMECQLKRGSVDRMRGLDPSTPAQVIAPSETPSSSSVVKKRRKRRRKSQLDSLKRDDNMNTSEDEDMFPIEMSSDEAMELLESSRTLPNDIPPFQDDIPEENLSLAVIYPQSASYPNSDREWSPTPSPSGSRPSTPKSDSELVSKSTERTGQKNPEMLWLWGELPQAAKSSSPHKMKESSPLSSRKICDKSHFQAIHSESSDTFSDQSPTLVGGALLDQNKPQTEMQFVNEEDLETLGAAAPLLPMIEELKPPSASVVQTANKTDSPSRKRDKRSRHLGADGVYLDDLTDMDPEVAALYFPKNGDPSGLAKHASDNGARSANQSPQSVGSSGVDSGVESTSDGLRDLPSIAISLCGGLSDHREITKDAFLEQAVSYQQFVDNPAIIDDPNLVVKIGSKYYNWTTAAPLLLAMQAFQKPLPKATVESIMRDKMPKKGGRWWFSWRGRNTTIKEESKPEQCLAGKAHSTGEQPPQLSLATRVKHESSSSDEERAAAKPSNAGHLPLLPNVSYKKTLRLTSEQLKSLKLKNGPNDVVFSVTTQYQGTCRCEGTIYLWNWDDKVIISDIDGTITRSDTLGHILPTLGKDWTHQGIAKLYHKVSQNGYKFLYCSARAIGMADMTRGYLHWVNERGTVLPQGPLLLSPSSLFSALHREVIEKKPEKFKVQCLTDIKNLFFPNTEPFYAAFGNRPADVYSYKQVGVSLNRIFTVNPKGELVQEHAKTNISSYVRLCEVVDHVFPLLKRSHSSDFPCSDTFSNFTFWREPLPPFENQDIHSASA
Chain of UniProt Q92615 (Q92615 whole entry, looked up): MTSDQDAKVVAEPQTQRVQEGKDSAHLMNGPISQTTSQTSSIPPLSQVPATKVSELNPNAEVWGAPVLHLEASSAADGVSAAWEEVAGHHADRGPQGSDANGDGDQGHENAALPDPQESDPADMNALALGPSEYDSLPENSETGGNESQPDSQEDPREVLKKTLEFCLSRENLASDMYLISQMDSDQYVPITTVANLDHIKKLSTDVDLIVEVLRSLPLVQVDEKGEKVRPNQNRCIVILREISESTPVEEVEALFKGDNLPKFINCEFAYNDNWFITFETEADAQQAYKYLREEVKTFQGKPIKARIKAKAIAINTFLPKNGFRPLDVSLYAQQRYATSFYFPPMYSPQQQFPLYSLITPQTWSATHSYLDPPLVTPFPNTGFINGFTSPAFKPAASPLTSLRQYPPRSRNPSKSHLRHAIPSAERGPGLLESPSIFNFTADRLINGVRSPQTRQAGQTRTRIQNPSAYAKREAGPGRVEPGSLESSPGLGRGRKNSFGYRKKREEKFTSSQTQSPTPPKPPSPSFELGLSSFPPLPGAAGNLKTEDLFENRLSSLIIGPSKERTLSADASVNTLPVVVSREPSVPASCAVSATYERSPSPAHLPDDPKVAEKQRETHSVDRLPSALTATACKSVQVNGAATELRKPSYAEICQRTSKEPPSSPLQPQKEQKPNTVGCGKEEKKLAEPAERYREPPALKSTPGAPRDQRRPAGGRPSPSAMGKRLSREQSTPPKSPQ
Chain of UniProt Q9HCC0 (Q9HCC0 whole entry, looked up): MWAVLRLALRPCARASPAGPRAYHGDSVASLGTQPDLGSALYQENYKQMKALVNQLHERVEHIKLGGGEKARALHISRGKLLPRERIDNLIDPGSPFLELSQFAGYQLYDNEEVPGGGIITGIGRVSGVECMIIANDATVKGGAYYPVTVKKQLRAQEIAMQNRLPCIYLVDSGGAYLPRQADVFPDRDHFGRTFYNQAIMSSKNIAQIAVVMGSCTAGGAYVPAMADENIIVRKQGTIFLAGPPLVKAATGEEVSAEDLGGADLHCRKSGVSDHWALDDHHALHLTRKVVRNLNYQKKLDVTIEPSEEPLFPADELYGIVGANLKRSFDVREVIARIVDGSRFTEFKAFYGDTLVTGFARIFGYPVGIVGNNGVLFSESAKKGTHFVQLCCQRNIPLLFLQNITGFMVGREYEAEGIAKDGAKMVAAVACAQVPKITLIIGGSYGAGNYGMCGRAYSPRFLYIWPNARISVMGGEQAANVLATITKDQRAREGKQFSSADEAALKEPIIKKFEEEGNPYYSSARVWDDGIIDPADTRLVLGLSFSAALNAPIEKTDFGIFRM
Chain of UniProt P13473 (P13473 whole entry, looked up): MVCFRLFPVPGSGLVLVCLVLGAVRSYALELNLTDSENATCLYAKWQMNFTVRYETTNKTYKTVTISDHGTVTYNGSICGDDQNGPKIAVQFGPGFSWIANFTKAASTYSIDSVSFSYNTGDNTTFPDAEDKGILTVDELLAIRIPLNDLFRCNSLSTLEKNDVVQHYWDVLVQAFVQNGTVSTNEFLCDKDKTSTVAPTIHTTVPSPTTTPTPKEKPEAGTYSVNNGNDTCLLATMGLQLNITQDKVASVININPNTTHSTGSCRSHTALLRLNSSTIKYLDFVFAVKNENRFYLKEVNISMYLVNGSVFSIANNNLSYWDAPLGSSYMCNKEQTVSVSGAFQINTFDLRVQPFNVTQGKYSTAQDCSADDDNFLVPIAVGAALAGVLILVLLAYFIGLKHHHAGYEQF
Chain of UniProt Q6N075 (Q6N075 whole entry, looked up): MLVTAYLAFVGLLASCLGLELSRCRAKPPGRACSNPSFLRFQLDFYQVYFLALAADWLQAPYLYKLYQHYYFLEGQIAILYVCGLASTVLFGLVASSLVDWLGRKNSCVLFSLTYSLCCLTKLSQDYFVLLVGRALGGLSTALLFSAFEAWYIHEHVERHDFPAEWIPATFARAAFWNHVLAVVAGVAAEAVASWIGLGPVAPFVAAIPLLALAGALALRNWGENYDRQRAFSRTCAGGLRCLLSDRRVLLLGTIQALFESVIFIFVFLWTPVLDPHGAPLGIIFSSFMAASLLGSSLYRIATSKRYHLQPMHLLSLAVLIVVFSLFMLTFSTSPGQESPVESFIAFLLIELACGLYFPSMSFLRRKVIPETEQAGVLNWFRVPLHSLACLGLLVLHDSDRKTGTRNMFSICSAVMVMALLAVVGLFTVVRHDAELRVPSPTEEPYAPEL
Chain of UniProt Q08431 (Q08431 whole entry, looked up): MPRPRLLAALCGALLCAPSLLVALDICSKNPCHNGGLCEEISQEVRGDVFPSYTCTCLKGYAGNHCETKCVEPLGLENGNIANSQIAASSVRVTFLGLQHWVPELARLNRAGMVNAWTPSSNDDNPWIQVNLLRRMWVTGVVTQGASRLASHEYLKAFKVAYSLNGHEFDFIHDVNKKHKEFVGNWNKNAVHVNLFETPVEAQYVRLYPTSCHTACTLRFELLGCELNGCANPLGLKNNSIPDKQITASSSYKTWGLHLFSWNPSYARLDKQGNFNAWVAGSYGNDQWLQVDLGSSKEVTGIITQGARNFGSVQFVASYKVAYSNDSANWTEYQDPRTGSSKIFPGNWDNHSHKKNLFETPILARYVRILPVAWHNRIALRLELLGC
Chain of UniProt Q8NC56 (Q8NC56 whole entry, looked up): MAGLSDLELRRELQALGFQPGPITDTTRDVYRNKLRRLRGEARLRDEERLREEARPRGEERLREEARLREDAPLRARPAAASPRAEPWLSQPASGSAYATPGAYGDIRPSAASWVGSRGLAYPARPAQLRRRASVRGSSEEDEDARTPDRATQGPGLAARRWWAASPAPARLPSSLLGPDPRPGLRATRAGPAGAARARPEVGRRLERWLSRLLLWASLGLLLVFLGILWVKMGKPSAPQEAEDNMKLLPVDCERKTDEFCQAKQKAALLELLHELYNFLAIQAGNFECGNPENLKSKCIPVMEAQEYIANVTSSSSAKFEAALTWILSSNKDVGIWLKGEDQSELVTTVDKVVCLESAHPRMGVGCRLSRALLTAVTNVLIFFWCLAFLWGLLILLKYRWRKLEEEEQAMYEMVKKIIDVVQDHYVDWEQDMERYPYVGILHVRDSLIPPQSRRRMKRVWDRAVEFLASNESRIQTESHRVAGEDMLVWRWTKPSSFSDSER
Chain of UniProt P49137 (P49137 whole entry, looked up): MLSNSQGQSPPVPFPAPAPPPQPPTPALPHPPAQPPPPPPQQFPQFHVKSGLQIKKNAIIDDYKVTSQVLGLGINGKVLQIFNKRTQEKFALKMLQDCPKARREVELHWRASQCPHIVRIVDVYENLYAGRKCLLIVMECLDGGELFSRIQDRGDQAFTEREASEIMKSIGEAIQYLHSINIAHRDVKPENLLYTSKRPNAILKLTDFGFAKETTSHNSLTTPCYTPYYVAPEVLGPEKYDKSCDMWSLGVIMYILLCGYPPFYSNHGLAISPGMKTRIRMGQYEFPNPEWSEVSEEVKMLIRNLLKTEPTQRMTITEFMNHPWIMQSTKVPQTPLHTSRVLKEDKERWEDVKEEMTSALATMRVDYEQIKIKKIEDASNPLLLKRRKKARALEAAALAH
Chain of UniProt Q96AQ8 (Q96AQ8 whole entry, looked up): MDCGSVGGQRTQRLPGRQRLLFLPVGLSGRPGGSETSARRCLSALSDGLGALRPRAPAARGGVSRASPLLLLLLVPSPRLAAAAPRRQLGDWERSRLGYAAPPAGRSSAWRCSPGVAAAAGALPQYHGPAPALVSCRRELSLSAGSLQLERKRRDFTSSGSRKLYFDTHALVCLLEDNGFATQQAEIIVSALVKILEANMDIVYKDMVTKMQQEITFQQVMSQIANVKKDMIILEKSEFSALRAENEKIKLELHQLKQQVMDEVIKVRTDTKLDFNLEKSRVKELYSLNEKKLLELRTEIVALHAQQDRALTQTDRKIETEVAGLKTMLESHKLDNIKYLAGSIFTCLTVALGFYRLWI
Chain of UniProt P22692 (P22692 whole entry, looked up): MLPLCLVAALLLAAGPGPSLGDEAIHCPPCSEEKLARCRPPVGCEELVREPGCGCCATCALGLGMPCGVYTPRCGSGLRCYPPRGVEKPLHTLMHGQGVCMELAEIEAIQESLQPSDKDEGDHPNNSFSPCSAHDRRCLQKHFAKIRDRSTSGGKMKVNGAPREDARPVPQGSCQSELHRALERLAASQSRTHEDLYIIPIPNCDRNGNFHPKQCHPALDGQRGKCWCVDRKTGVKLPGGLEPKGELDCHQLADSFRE

Compound in this assay: Cc1cc(Nc2cc(N3CCN(C)CC3)nc(Sc3ccc(NC(=O)C4CC4)cc3)n2)n[nH]1 [tozasertib]
In words: log2 fold change, soluble protein after heating vs DMSO (PISA); higher = thermal stabilisation; K562 cells, 10 uM, 30 min; active = over 0.2 and 3.5 SD of the protein, either way, in both replicates (recomputed). The method, boiled down: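 K562 cells at 2×10^6 cells/mL were exposed to 10 μM compound for 30 min, then aliquots were heated for 3 min across 48°C-58°C, pooled, and extracted in PBS containing 0.5% NP-40 at 4°C. The supernatant after 21,000xg for 90 min was taken as soluble protein and measured by TMTpro 16plex LC-MS/MS with channel sums equalised. Thermal stability is reported relative to control samples, with values from duplicates. Fold changes are given on a log2 scale.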
Take MIEF1 (UniProt Q9NQG6): the log2 fold change is -0.038 (inactive).
For LDAH isoform 2 (UniProt Q9H6V9), the log2 fold change was -0.047 (inactive).
To MAPKAPK2 (UniProt P49137) belongs -0.018 (inactive); to LIAS (UniProt O43766), -0.015 (inactive).
The result for MFSD5 isoform 2 (UniProt Q6N075) reads 0.144 (inactive).
Turning to LARP4B (UniProt Q92615), the log2 fold change is 0.037 (inactive).
LAMP2 (UniProt P13473): the log2 fold change is 0.015 (inactive).
Consider MAGEC2 (UniProt Q9UBF1), for which the log2 fold change was 0.107 (inactive).
The result for IGFBP4 (UniProt P22692) reads -0.021 (inactive); that for ILF3 isoform 7 (UniProt Q12906), 0.039 (inactive); that for LTV1 (UniProt Q96GA3), 0.035 (inactive).
The result for MICU2 (UniProt Q8IYU8) reads -0.036 (inactive); that for MCUR1 (UniProt Q96AQ8), 0.043 (inactive).
The result for KDM1A isoform 2 (UniProt O60341) reads 0.049 (inactive); that for LEMD2 (UniProt Q8NC56), 0.008 (inactive); that for LRRFIP1 (UniProt Q32MZ4), -0.027 (inactive).
In the case of LPIN1 isoform 7 (UniProt Q14693), the log2 fold change was -0.021 (inactive).
Regarding MFN1 (UniProt Q8IWA4), the log2 fold change is -0.063 (inactive).
Turning to KIF1B isoform 4 (UniProt O60333), the log2 fold change is 0.03 (inactive).
To MFGE8 (UniProt Q08431) belongs 0.085 (inactive).
The result for MCCC2 (UniProt Q9HCC0) reads -0.011 (inactive); that for MICU1 isoform 3 (UniProt Q9BPX6), -0.102 (inactive).
